This is an account of results in PubChem BioAssay AID652054 (National Center for Advancing Translational Sciences (NCATS), 2013).

Molecules are shown by their SMILES. Screen size: about 360,000 compounds; about 9,100 (2.5%) were called active. Another 4% or so got no clear call; they are omitted. The full list was thinned out, with actives kept by preference. A number with no mark means an inactive call. Cut-off read from the data, not from the text of the source: active = max response below about -50%; inconclusive = no clear call, values can overlap the other calls; inactive = above that.
% is set by controls: 0 for no effect and ±100 for the full control effect.

Sequence of D(3) dopamine receptor (Homo sapiens) (P35462 whole entry, looked up): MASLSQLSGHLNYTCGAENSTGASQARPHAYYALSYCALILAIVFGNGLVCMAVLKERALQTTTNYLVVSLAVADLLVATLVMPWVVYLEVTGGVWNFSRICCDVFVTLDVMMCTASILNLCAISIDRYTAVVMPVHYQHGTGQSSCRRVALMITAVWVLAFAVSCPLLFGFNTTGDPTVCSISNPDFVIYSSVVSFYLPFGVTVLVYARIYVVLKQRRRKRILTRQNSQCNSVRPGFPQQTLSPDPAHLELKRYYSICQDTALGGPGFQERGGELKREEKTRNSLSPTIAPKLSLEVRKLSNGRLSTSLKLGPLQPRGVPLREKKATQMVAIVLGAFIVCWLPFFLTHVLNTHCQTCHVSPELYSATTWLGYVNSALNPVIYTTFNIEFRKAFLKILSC

The target of the test is D(3) dopamine receptor (Homo sapiens) (UniProt P35462). Description: qHTS of D3 Dopamine Receptor Antagonist: qHTS. Conditions: D3R cells, DiscoveRx beta-arrestin luminescence, antagonist mode; stronger effect = lower value. The procedure, abridged:
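Cells expressing the human receptor were seeded at 1500 cells/well, incubated overnight at 37 degrees C in 5% CO2, then exposed to library compounds with dopamine controls for 90 minutes at 37 degrees C before luminescent detection.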
In general terms: Quantitative high-throughput screening tests each substance at several concentrations.
Turning to `O=C(Cn1cc(-c2nnnn2-c2ccc(Cl)cc2)c(=O)c2ccccc21)c1ccccc1`, the max response, negative = inhibition is 36.4%.
In the case of `Cc1cc2nc(-c3ccc(F)cc3)c(Cc3ccsc3)n2c(C)c1Br`, the max response, negative = inhibition is 28.2%.
Regarding `Fc1cccc(Cc2c(-c3cccc(Cl)c3)nc3ccc(Br)cn23)c1`, the max response, negative = inhibition was 12.6%.
For the compound `N#Cc1ccc(CN2CCN(CC(=O)Nc3ccccc3C(=O)NC3CC3)CC2)cc1`, the max response, negative = inhibition is 1.04%.
Consider `CCCNC(=O)C1(C)CCN(C(=O)c2cc(F)ccc2C)C1` (stereo unspecified), for which the max response, negative = inhibition is -11.8%.
For `O=c1ccc2c(-c3ccccc3S(=O)(=O)O)c3ccc(O)c(O)c3oc-2c1O`, the max response, negative = inhibition is -93.3% (active).
For the compound `CN1OC[C@@H]2CN(S(=O)(=O)c3cccc(C(F)(F)F)c3)[C@H](c3ccc(-c4cc5ccccc5o4)cc3)C[C@@H]21`, the max response, negative = inhibition is -12%.
For the compound `CCCCCc1c(Cc2ccccc2)ncn1CCc1ccccc1OC`, the max response, negative = inhibition is -13.9%.
Regarding `S=c1c2[nH]cnc2ncn1CCSc1ncnc2nc[nH]c12`, the max response, negative = inhibition was -78.7% (active).
To `CCc1nc2c(OCc3ccc(C(F)(F)F)cc3)cccn2c1N(C)C(=O)CC(C)C` belongs 3.13%; to `COC(=O)Cn1c2ccc(C)cc2c2nc(C)sc21`, -14.2%; to `CCc1nc2c(OCC(N)=O)cccn2c1N(C)C(=O)c1ccc(OC)cc1`, 0%.
On to `Cc1c(Cl)cccc1NC(=O)NCc1ccc(C)n1C`, for which the max response, negative = inhibition was 13.8%.
To `COc1ccc2sc(-c3ccccc3OC)c(-c3ccc(OCCN4CCCC4)cc3)c2c1` belongs -83.2% (active); to `COc1cc(=O)[nH]c(=O)n1C(=O)Cc1ccccc1`, -54.3% (active).
Regarding `COC(=O)c1ccccc1N=NNc1ccc([N+](=O)[O-])cc1`, the max response, negative = inhibition was 8.12%.
`CCOc1ccc(/C=C2\SC(=S)N(NC(=O)c3ccncc3)C2=O)cc1OC`: the max response, negative = inhibition is -13.1%.
As for `C/C(=N\NC(=O)c1ccc(C)cc1)C1C(=O)c2ccccc2C1=O`, the max response, negative = inhibition was -89.4% (active).
The figure for `N#Cc1ccc(OCC(=O)Nc2nc(-c3ccccn3)cs2)cc1` is -9.86%; for `O=Nc1c(O)cc(O)c2ccccc12` it is 9%.
Consider `CCCCc1c(-c2ccc(Cl)cc2)ncn1CCc1ccccc1OC`, for which the max response, negative = inhibition was 71.4%.
The figure for `O=C(Nc1ccc2c(c1)OCCO2)C(C1CC1)N1CCC(Cc2ccccc2)CC1` (stereo unspecified) is -73.1% (active).
Regarding `C#Cc1ccc(NC(=O)C2(C)CCN2C(=O)Cc2ccc(-c3ccccc3)cc2)cc1` (stereo unspecified), the max response, negative = inhibition was 4.18%.
Regarding `COc1ccc2nc(-c3ccccn3)ccc2c1`, the max response, negative = inhibition was -12.3%.
With `Cc1nnc(SC(C)C(=O)c2c[nH]c3ccccc23)n1C1CC1` (stereo unspecified), the max response, negative = inhibition was 20.8%.
To `CCCCN1C[C@H](c2ccc(Br)cc2)[C@@H](CC(=O)Nc2ccc(Br)cc2)C1=O` belongs 24.8%; to `O=c1cc(CN2CCCCCCC2)c2c(ccc3ccccc32)o1`, 5.7%.
The figure for `COc1ccc(Nc2ccc3ccccc3c2)cc1` is -3.21%; for `COc1ccc([C@H]2CC(=O)C=C(/C=C/c3ccc(Cl)cc3)C2)cc1` it is -56.6% (active); for `Cc1noc(C)c1-c1ccc(C(=O)NCc2ccncc2)c2occc12` it is -3.57%.
With `O=C(C[C@H]1CC[C@H]2[C@@H](COC[C@H](O)CN2C(=O)c2ccccn2)O1)N1CCN(c2ccccc2)CC1`, the max response, negative = inhibition was -25.4%.
The figure for `C[C@H]1COc2cc(N3CCSCC3)ccc2S(=O)(=O)N1` is -22.5%; for `CC1CC2=C(CC1/C=N/NC(N)=S)C(C)(C)CCC2` (stereo unspecified) it is -76.3% (active).
To `O=C(Nc1ccc(C(=O)O)cc1)/C(=C/c1ccc([N+](=O)[O-])cc1)NC(=O)c1ccccc1` belongs -12.4%; to `O=C(Nc1ccc(N2CCOCC2)cc1)c1cccc2c(-c3ccc(F)c(F)c3)coc12`, -14.5%.
The figure for `COc1ccc(C(CNC(=O)c2cccc(S(=O)(=O)Nc3ccc(Br)cc3)c2)N(C)C)cc1` (stereo unspecified) is -53.5% (active); for `CC(C)N1C(=O)c2ccccc2NC(=O)C1C(=O)NCc1cccs1` (stereo unspecified) it is -19.3%; for `CCCOc1ccc(Cn2c(O)cc(=O)[nH]c2=O)cc1` it is -8.86%.
On to `COc1cccc(-c2cc3nc(NCCOc4ccccc4Cl)n(C)c(=O)c3s2)c1`, for which the max response, negative = inhibition was 18.3%.
On to `O=[N+]([O-])c1ccc(N2CCN(c3ccc(F)cc3)CC2)cn1`, for which the max response, negative = inhibition was 1.91%.
Consider `CC(C(=O)O)n1cnc2sc3c(c2c1=O)CCCC3` (stereo unspecified), for which the max response, negative = inhibition is 20%.
Regarding `Cc1cccc(CN2CCN(Cc3cnn(-c4ccccc4F)c3)CC2CCO)n1` (stereo unspecified), the max response, negative = inhibition is -69% (active).
As to `COc1ccc(Cl)cc1NC(=O)CN(C)C(=O)c1cn(-c2ccccc2)nc1-c1cccs1`, the max response, negative = inhibition was 0.189%.
For the compound `COc1ncnc2c1ncn2CCCNCCN1CCOCC1`, the max response, negative = inhibition was 20.7%.
Take `Cc1ccc(OCC(=O)Oc2ccccc2[N+](=O)[O-])cc1`: the max response, negative = inhibition is 0.0069%.
In the case of `FC(F)(F)c1cccc(-c2nc3ccccc3n2C(c2ccccc2)c2nc3ccccc3[nH]2)c1` (stereo unspecified), the max response, negative = inhibition is 7.98%.
